{
  "source": "PubChem BioAssay (NCI)",
  "note": "“And” between values parts separate entries of the source, which are not always exact repeats. Equal values may be shown once. Compounds without any hit were thinned out: in the full panel of roughly 83,000, 20% have a hit.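 96-well plates, one dose, 48 hours. Percent growth reported; active if below 10.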 Unmarked numbers belong to inactive results. The source made the active and inactive calls.",
  "data": [
    {"system": "KM12 colon", "assay": "NCI-60 one-dose screen, 48 h (100 = growth as untreated, 0 = no growth, -100 = all killed)", "conditions": "10 µM unless noted", "description": "Growth inhibition of the KM12 human tumor cell line is measured as a screen for anti-cancer activity. Cells are grown in 96 well plates and exposed to the test compound for 48 hours. Compounds are tested at a single concentration, which is 10^-5 M for most compounds. The reported endpoint is percent growth (GI% or GIPRCNT), where numbers from 0 - 100% represent growth inhibition, and numbers from -100% - 0 represent cell death. For example, a value of 40 represents 60% growth inhibition. A value of 0 means no net growth occurred over the course of the experiment. A value of -40 indicates 40% of cells at the beginning of the experiment died by the end of the experiment. A value of -100 means all cells are dead at the end of the experiment.\nNCI-60 Human Tumor Cell Lines Screen was performed using the standard one-dose NCI protocol, which is described in more detail at https://dtp.cancer.gov/discovery_development/nci-60/default.htm.\nCompounds with GIPRCNT values below 10 were considered active. Activity score was based on GIPRCNT using the following formula: […]\nScore is 0 for GIPRCNT values of 100 or above, 50 for GIPRCNT values of 0, and 100 for GIPRCNT values of -100.", "values": [
      {"smiles": "COc1cc2c(cc1OCCCOC1=C=C=C(c3ccc4c(c3)c3cc(-c5ccc(OCCCOc6cc7c(cc6OC)C(=O)N6CCC[C@H]6C=N7)cc5)ccc3n4S(=O)(=O)c3ccc(C)cc3)C=C1)N=C[C@@H]1CCCN1C2=O", "growth": "42.1%"},
      {"smiles": "CC1(Cc2ccccc2)CC2=C(C(=O)O1)C(c1ccccc1)NC(=O)N2", "note": "(stereo not given)", "growth": "107%"},
      {"smiles": "Cc1ccc(C(=O)c2ccc(CC(=O)N=Nc3c(O)[nH]c4ccc(OC(F)(F)F)cc34)n2C)cc1", "growth": "94%"},
      {"smiles": "O=C(CN1C(=O)S/C(=C\\C(Cl)=C\\c2ccccc2)C1=O)NCCCn1ccnc1", "growth": "33.9%"},
      {"smiles": "C=C(C)[C@@H]1CC[C@]2(C(=O)N3CCN(C)CC3)CC[C@]3(C)[C@H](CC[C@@H]4[C@@]5(C)CC(CCCNC(C)=O)(CCCNC(C)=O)[C@H](OC(C)=O)C(C)(C)[C@@H]5CC[C@]43C)[C@@H]12", "growth": "107%"},
      {"smiles": "COc1nc(=O)n(C2C=CC(=O)O2)cc1F", "note": "(stereo not given)", "growth": "103%"},
      {"smiles": "O=C1/C(=C/c2ccc(-c3cccc(C(F)(F)F)c3)o2)SC(=S)N1CCc1ccc(O)cc1", "growth": "54.9%"},
      {"smiles": "CCCCCC#CC1OC23CCCCC2C(C#N)(C(=N)O3)C1(C#N)C#N", "note": "(stereo not given)", "growth": "99.3%"},
      {"smiles": "CCCn1nc(C(=O)N2CCCCC2)c2c1CCC(N1CCC(c3ccncc3)CC1)C2", "note": "(stereo not given)", "growth": "103%"},
      {"smiles": "COc1cc(/C=C(/c2ccccc2)[N+](=O)[O-])c(OC)c2c1OCO2", "growth": "-50.8% (active)"},
      {"smiles": "CC1=C2[C@@H](CC1)[C@]1(C)O[C@@](C3CC3)(C[C@H]1OC(=O)CO)[C@H]2OC(=O)/C=C/c1ccccc1", "growth": "97.1%"},
      {"smiles": "Cc1c(O)c(O)cc2c3c(oc12)CC(c1ccc2c(c1)OCO2)CC3=O", "note": "(stereo not given)", "growth": "90.9%"},
      {"smiles": "COc1ccc(-c2c[nH]c(C(=O)O)c2-c2cc(OC)c(OC)c(OC)c2)cc1", "growth": "25%"},
      {"smiles": "COc1ccc(Oc2nc(Nc3ccc(N4CCOCC4)cc3)ncc2NC(=O)c2cc(OC)cc(OC)c2)cc1", "growth": "79.3%"},
      {"smiles": "CN1Cn2c(ccc2C(F)(F)F)C(=O)CS1(=O)=O", "growth": "110%"},
      {"smiles": "BrC1=C(Br)C(Br)(Br)C(Br)=C1Br", "growth": "103%"},
      {"smiles": "O=Nc1ccc(NO)c2ccccc12", "growth": "104% and 76.4%"},
      {"smiles": "COc1c(NC=O)c2c(c([N+](=O)[O-])c1OC)C(=O)OC2", "growth": "109% and 102%"},
      {"smiles": "COc1ccc2c(c1)oc1c(C)c3c(c(C)c12)C(=O)N(Nc1ccccc1)C3=O", "growth": "97.4%"},
      {"smiles": "Cc1ccc(-c2nc3nc(-c4ccccc4)nc(N4CCCNCC4)c3o2)cc1", "growth": "-92.3% (active)"},
      {"smiles": "COc1ccc(-c2csc(NC(=O)CN3CCN(CCO)CC3)n2)cc1NS(=O)(=O)c1cccc2c(N(C)C)cccc12", "growth": "77.2%"},
      {"smiles": "O=C(NCc1ccc(Cn2c(=O)sn(-c3ccc(Cl)cc3)c2=O)cc1)OCc1ccc2c(Cl)cc(Cl)c(O)c2n1", "growth": "23.5%"},
      {"smiles": "CC[C@@H]1NC(=O)[C@H]([C@H](O)[C@H](C)C/C=C/c2ccc(CN3C(=O)C(C)=C(C)C3=O)cc2)N(C)C(=O)[C@H](C(C)C)N(C)C(=O)[C@H](CC(C)C)N(C)C(=O)[C@H](CC(C)C)N(C)C(=O)[C@@H](C)NC(=O)[C@H](C)NC(=O)[C@H](CC(C)C)N(C)C(=O)[C@H](C(C)C)NC(=O)[C@H](CC(C)C)N(C)C(=O)CN(C)C1=O", "growth": "78.7%"},
      {"smiles": "O=S(=O)(O)c1ccc(N=Nc2ccc(N=Nc3cccc4ccccc34)c(S(=O)(=O)O)c2)cc1", "growth": "104%"},
      {"smiles": "C=C1CC[C@@H]2[C@](C)(COC(C)=O)[C@H](OC(C)=O)CC[C@@]2(C)[C@@H]1CC(Nc1ccc(S(=O)(=O)Nc2nccs2)cc1)C1=CCOC1=O", "note": "(stereo not given in full)", "growth": "-0.895% (active)"},
      {"smiles": "C#CCn1cnc2cnc(Nc3cccc(NC(=O)CCl)c3)nc21", "growth": "-2.39% [6.25 µM] (active)"},
      {"smiles": "COc1ccc(Nc2nn3c(SCC(=O)c4ccc(C)cc4)nnc3s2)cc1", "growth": "97.3%"},
      {"smiles": "OCc1cc(CN2CCCCC2)c(O)c2ncccc12", "growth": "30.2%"},
      {"smiles": "O=C(N/N=C/c1ccc(O)cc1O)c1cccc(Nc2ccnc(C(F)(F)F)c2)c1", "growth": "34.7%"},
      {"smiles": "O=C1/C(=C/c2ccccc2[N+](=O)[O-])Cc2ccccc21", "growth": "52% and 32.2%"},
      {"smiles": "O=[N+]([O-])c1ccc2[nH]c3nccc(NCc4cccc(Cl)c4)c3c2c1", "growth": "84.7%"},
      {"smiles": "C[N+]1=C(/C=C\\C=C\\c2ccccc2)C(C)(C)c2ccccc21", "growth": "22.2%"},
      {"smiles": "COc1ccc(-c2cc(-c3cccc(Cl)c3)c(C#N)c(=O)[nH]2)c(OC)c1", "growth": "102%"},
      {"smiles": "CCCCCCCCCCCCCCCC(=O)O[C@@H]1[C@@H](O)[C@@H](O)C([C@H](NC(=O)[C@@H]2C[C@@H](CCC)CN2C)[C@H](C)Cl)O[C@@H]1SC", "note": "(stereo not given in full)", "growth": "101%"},
      {"smiles": "COc1ccc(C2=C(CN)C(O)NC(=NCC(=O)c3ccc4ccccc4c3)N2)cc1", "note": "(stereo not given)", "growth": "97.2%"},
      {"smiles": "O=C(c1cccc(Br)c1)N1CCN(c2ccnc3cc(Cl)ccc23)CC1", "growth": "96.4%"},
      {"smiles": "CCOC(=O)c1ccc(Nc2ncnc3c2cnn3-c2cccc(F)c2)cc1", "growth": "99.3%"},
      {"smiles": "COc1ccc2c(c1)CCNC21C(=O)Nc2c(Br)cc(Br)cc21", "note": "(stereo not given)", "growth": "104%"},
      {"smiles": "NC(N)=NC(N)=NCCCc1ccco1", "growth": "101%"},
      {"smiles": "N#CSc1c[nH]c2ccc(/C=C/C(=O)/C=C(/C=C/c3ccc4[nH]cc(SC#N)c4c3)OB(F)F)cc12", "growth": "19.6%"}
    ]}
  ]
}
